# In publication PMC4552634, “A New Set of Chemical Starting Points with Plasmodium falciparum Transmission-Blocking Potential for Antimalarial Drug Discovery” (PLoS ONE, 2015):
# The campaign covered roughly 13,000 compounds. About 3,200 (25%) showed an effect of 50% or more. The list shows a part of the results.
# Test system: P. falciparum stage V gametocytes
# Parameters: BacTiter-Glo ATP luminescence viability of purified stage V gametocytes in 384-well plates, per cent inhibition versus DMSO
# Conditions: 48 h, 5 µM; inhibitor
row,Structure (SMILES),% Inhibition [%]
1,O=C(Nc1ccc(Cn2nc(Cl)c(N3CCNCC3)cc2=O)cc1)Nc1ccc(-c2ccccc2)cc1 [TCMDC-141700],-30.94
2,O=C(Nc1cccc(C2=NCCN2)c1)Nc1cccc(C2=NCCN2)c1 [TCMDC-124304],-0.7345
3,CN(C)[C@@H]1C(=O)C(C(N)=O)=C(O)[C@@]2(O)C(=O)C3=C(O)c4c(O)ccc(C#Cc5ccccn5)c4C[C@H]3C[C@@H]12 [TCMDC-138642],7.454
4,CN1CCN(c2ccc(Nc3ncc([N+](=O)[O-])c(Nc4ccccc4O)n3)cc2)CC1 [TCMDC-141372],99.51
5,CCN(CC)CCN(Cc1ccc(-c2ccc(C(F)(F)F)cc2)cc1)C(=O)c1ccc(-c2ccc(C#N)cc2)cc1 [TCMDC-141556],55.86
6,CCCc1cc(Cc2cnc(N)nc2N)cc(CC)c1OC [TCMDC-137693],21.32
7,CNc1ccc(CNCc2ccc(-c3ccc(-c4nc5cc(C(F)(F)F)ccc5[nH]4)s3)cc2)cc1.O=C(O)C(F)(F)F [TCMDC-132985],42.48
8,CCOc1ccccc1C1CCN(CCCCNC(=O)c2ccc(NC(=O)c3ccc(Cl)cc3)cc2)CC1 [TCMDC-138369],-17.64
9,CC(C)CNCc1cccc(-c2ccc(CNC3CCN(Cc4ccccc4)CC3)cc2)c1 [TCMDC-140487],103
10,CCc1cc(-c2n[nH]c(C(F)(F)F)c2-c2ccccc2)c(O)cc1OC [TCMDC-123700],70.95
11,CC(CCON1C(N)=NC(N)=NC1(C)C)c1ccc(Cl)c(Cl)c1 (stereo not drawn) [TCMDC-123922],56.56
12,CC(C)C[C@@H](C(=O)N[C@@H](CCCCNC(=O)OCc1ccccc1)C(=O)Nc1nccs1)[C@H](C)N(O)C=O [TCMDC-137184],-15.37
13,Cc1nc(N)nc(N)c1-c1ccc(Br)cc1 [TCMDC-137374],-63.84
14,Cc1cccc2nc(-c3ccc(-c4cccc(CNCc5cccc(N)c5)c4)s3)[nH]c12.O=C(O)C(F)(F)F [TCMDC-132936],-17.71
15,Cc1sc(N2CCN(C)CC2)nc1C(=O)Nc1ccc(F)cc1C(F)(F)F [TCMDC-134302],-2.511
16,CN(C)CCNCc1nc(-c2ccc3c(Nc4ccc(Cl)cc4F)ccnc3c2)cs1 [TCMDC-138455],16.78
17,CCOC(=O)c1c(C)n(-c2ccccc2)c2ccc(OC(=O)c3ccc(S(=O)(=O)N(CC)CC)cc3)cc12 [TCMDC-125723],7.356
18,CCCCOC(=O)[C@H](CCC)NC(=O)c1ccc(NS(=O)(=O)c2ccc3nc(N)[nH]c(=O)c3c2)cc1 [TCMDC-137698],14.55
19,Cc1cc(F)ccc1[C@H]1C[C@H](N2CCOCC2)CCN1C(=O)N(C)[C@@H](C)c1cc(C(F)(F)F)cc(C(F)(F)F)c1 [TCMDC-138838],17.17
20,O=C(Nc1ccc(-c2cccc(-c3nc4ccc(C(F)(F)F)cc4[nH]3)c2)cc1)c1csnn1 [TCMDC-136903],-25.31
21,CCC(CC)(Cc1ccccc1)NC(=O)[C@H](Cc1ccc(OC)c(OC)c1)Nc1ccc(C#N)c2ccccc12 [TCMDC-136638],82.88
22,COc1ccc(NC(=O)c2ccc(-c3nc(-c4cccc(C(F)(F)F)c4)cs3)cc2)cc1N1CCN(C)CC1 [TCMDC-138686],5.66

row,Structure (SMILES),% Inhibition [%]
1,FC(F)(F)c1ccc(CSc2ccc3nnc(-c4ccccn4)n3n2)cc1 [TCMDC-125344],51.34
2,COc1ccc(-c2cncc(-c3ccc(OC)c(OC)c3)n2)cc1OC [TCMDC-138247],25.57
3,O=C(Nc1ccccc1)c1ccc(-c2cc3ccncc3cc2OC2CCNCC2)s1 [TCMDC-134227],77.06
4,Cc1sc(C)c(CNCCCNc2cc(=O)c3ccccc3[nH]2)c1Br [TCMDC-140765],-54.98
5,COc1ccc(C23Oc4cc(OC)cc(OC)c4C2(O)C2(CC3c3ccccc3)SCCCS2)cc1 (stereo not drawn) [TCMDC-132098],11.15
6,CCOc1ccc(C=CC(=O)Nc2ccc3nc(N4CCN(C)CC4)cc(C)c3c2)cc1OC [TCMDC-125866],-25.94
7,Cc1cc(N[C@@H](Cc2ccccc2)C(=O)NCCc2ccccc2)nc(NCCc2cccs2)n1 [TCMDC-134874],14.35
8,Nc1ccc2[nH]cc(C3CCN(CCC4CCN(C(=O)/C=C/c5ccc(Cl)c(Cl)c5)CC4)CC3)c2n1 [TCMDC-140062],107.7
9,COc1ccc(Cl)cc1N1CCN(CCCNC(=O)c2ccc(-c3nc4cc(Cl)c(F)cc4[nH]3)cc2)CC1 [TCMDC-140094],66.12
10,CCSc1ccccc1COc1c(C)nc(N)nc1N [TCMDC-131359],18.44
11,CS(=O)(=O)CCNCc1ccc(-c2ccc3ncnc(Nc4ccc(OCc5ccccc5)c(Cl)c4)c3c2)o1 [TCMDC-138467],19.81
12,COc1ccc2nccc([C@@H](O)CN3CCC(NCc4nc5cc(F)c(F)cc5[nH]4)CC3)c2c1 [TCMDC-140665],66.97
13,COc1ccc(N2CCN(CCCCNC(=O)c3ccc(NC(=O)c4cc(Cl)cc(Cl)c4)cc3)CC2)c(OC)c1 [TCMDC-138158],-3.672
14,Cc1nc(C)c(CC(=O)Nc2ccc(-c3cccc(-c4nc5ccc(C(F)(F)F)cc5[nH]4)c3)cc2)s1 [TCMDC-136996],-50.06
15,CCCCCCn1c(Sc2ccc(C#N)c([N+](=O)[O-])c2)nnc1-c1ccc(Cl)cc1 [TCMDC-135599],28.19
16,CCCCCCN(CCCCCC)CC(O)c1cc(-c2ccc(Cl)cc2)nc2c(C)cc(C)cc12 (stereo not drawn) [TCMDC-125503],-72.43
17,O=C(Nc1ccc(Cl)cc1)N[C@H]1CCN(CCCCCNC(=O)C2CC2c2ccc(Cl)c(Cl)c2)C1 (stereo partly drawn) [TCMDC-136262],1.23
18,Cc1cccc2[nH]c(-c3cccc(-c4ccc(NC(=O)c5cnc[nH]5)cc4)c3)nc12 [TCMDC-136937],92.2
19,COc1cc([N+](=O)[O-])ccc1NC(=O)Nc1ccc(OC(F)(F)F)cc1 [TCMDC-125388],60.01
20,CC(C)c1ccc(Cn2cc(-c3ccncc3)c3cc(OCc4ccccc4)ccc32)cc1 [TCMDC-137225],2.514
21,COc1cccc(C2(C)CCN(CCCCNC(=O)c3ccc(NC(=O)c4ccc(Cl)cc4)cc3)CC2)c1 [TCMDC-138368],-18.96
22,COC(=O)Cn1c(C2CCN(CC3CCN(C(=O)/C=C/c4ccc(Cl)c(Cl)c4)CC3)CC2)nc2ccccc21 [TCMDC-140298],2.762

row,Structure (SMILES),% Inhibition [%]
1,Cc1cccc2[nH]c(-c3ccc(-c4ccc(CNC(C)C)cc4)cc3)nc12 [TCMDC-132744],-47.89
2,Cc1ccc2c(-c3ccc([N+](=O)[O-])o3)cc(C)nc2c1 [TCMDC-131568],5.138
3,CCOc1cc(C(=O)Nc2ccc(-c3nc4ccccc4[nH]3)cc2)cc(OCC)c1OCC [TCMDC-125676],-48.5
4,O=C(NC1CCN(c2ncc(C(F)(F)F)cc2Cl)CC1)c1cccs1 [TCMDC-133802],15.64
5,COc1ccc2ncc(F)c([C@@H](O)CN3CCC(NCc4cc5c(cn4)OCCO5)CC3)c2c1 [TCMDC-135379],9.097
6,CCOC(=O)CNCC(=O)c1ccc(OCc2ccccc2)cc1 [TCMDC-131777],33.46
7,O=C(Cc1cnc[nH]1)Nc1ccc(-c2cccc(-c3nc4ccc(F)cc4[nH]3)c2)cc1 [TCMDC-136941],11.61
8,CCCN(CCC)CCCN(CCCN(CCC)CCC)c1cc(C)nc(Nc2ccc3cc(Br)ccc3c2)n1 [TCMDC-138006],102.3
9,Cc1noc(C)c1-c1cccc(C(=O)NC2CCN(CCNC(=O)C(c3ccccc3)c3ccccc3)CC2)c1 [TCMDC-133354],85.49
10,CCc1c(C)c2ccc3c(c2oc1=O)CN(CCc1ccc(F)cc1)CO3 [TCMDC-125082],34.69
11,NS(=O)(=O)c1cccc(-c2ccc3ncc(N4CCOCC4)nc3c2)c1 [TCMDC-134052],73.87
12,CCN(CC)CCNC(=O)c1ccc(N=Cc2c(O)[nH]c3ccc(S(=O)(=O)Cc4c(Cl)cccc4Cl)cc23)cc1 [TCMDC-135945],35.17
13,CCOc1ccc(C(C)NC(=O)c2cc(Cl)ccc2OC)cc1OCC (stereo not drawn) [TCMDC-125016],67.36
14,CCN(CC)CCN(Cc1ccc(-c2ccc(C(F)(F)F)cc2)cc1)C(=O)Cn1c(CCc2cc(F)c(F)cc2F)nc(=O)c2ccccc21 [TCMDC-140949],56.5
15,CN(C)CCCOc1ccc(CN2CC[C@H](NC(=O)c3ccc(Cl)c(Cl)c3)C2)cc1Cl [TCMDC-140272],19.07
16,O=C(Nc1ccc(OC2CCN(Cc3ccc(F)cc3)C2)c(Cl)c1)c1ccco1 (stereo not drawn) [TCMDC-133761],61.05
17,CCCC(C(CC1CCC(C)CC1)C(=O)NC(CCCNc1ncccn1)C(=O)Nc1nccs1)N(O)C=O (stereo not drawn) [TCMDC-138160],11.06
18,CCC(C)(C)n1c(C)cc2c3c(N)nc(N)nc3ccc21 [TCMDC-137307],10.01
19,COc1ccc2nc3cc(Cl)ccc3c(NCCNCC(O)CO)c2n1 (stereo not drawn) [TCMDC-137938],74.53
20,COc1ccc2nccc(CCC3(O)CCC(NCc4cc5c(cc4F)SCC(=O)N5)CC3)c2c1 (stereo not drawn) [TCMDC-141917],62.44
21,CCCCCCN1CCC(NCc2ccc(C(F)(F)F)cc2)CC1 [TCMDC-141669],-50.38
22,Cc1noc(C)c1CN1Cc2ccccc2OC2(CCN(Cc3c[nH]c4cnccc34)CC2)C1 [TCMDC-133381],19.56
